{"source": "the supplement of paper PMC13380429", "note": "Values without a mark were called inactive."}
{"test_system": "Vero E6 infected with SARS-CoV-2", "test": "inhibition of SARS-CoV-2 cytopathic effect; higher = more antiviral protection, active = above 15", "conditions": "833.33 nM; 48 h", "units": {"inhibition of SARS-CoV-2 cytopathic effect": "%"}}
{"smiles": "NC(=O)c1ncn([C@@H]2O[C@H](CO)[C@@H](O)[C@H]2O)c1N", "note": "[acadesine]", "inhibition of SARS-CoV-2 cytopathic effect": 0.21}
{"smiles": "NCc1cc(O)no1", "note": "[muscimol]", "inhibition of SARS-CoV-2 cytopathic effect": 0.14}
{"smiles": "CCCn1c(=O)c2nc(C34CC5CC(CC3C5)C4)[nH]c2n(CCC)c1=O", "inhibition of SARS-CoV-2 cytopathic effect": 2.31}
{"smiles": "CCCCNNC(=O)c1ccc(Br)cc1", "inhibition of SARS-CoV-2 cytopathic effect": 3.31}
{"smiles": "CC(=O)C1=C(O)[C@@H]2[C@H]3c4c[nH]c5cccc(c45)C[C@H]3C(C)(C)N2C1=O", "note": "[cyclopiazonic-acid]", "inhibition of SARS-CoV-2 cytopathic effect": -0.85}
{"smiles": "C=CCN1CC[C@]23c4c5ccc(O)c4O[C@H]2/C(=N/NC(=O)c2ccccc2)CC[C@@]3(O)[C@H]1C5", "note": "[naloxone-benzoylhydrazone]", "inhibition of SARS-CoV-2 cytopathic effect": 5.45}
{"smiles": "CC(C)(C)C(=O)/C(=N/c1ccc(Cl)cc1)NNc1ccc(Cl)cc1", "inhibition of SARS-CoV-2 cytopathic effect": 0.66}
{"smiles": "O=C(Nc1ncc(SCCN2CCCC2)s1)[C@]1(c2ccc(S(=O)(=O)C3CC3)cc2)C[C@H]1C1CCCCC1", "inhibition of SARS-CoV-2 cytopathic effect": -2.76}
{"smiles": "CC(C)(C)NCC(O)c1cc(O)cc(O)c1", "note": "(stereo not given)", "inhibition of SARS-CoV-2 cytopathic effect": -0.02}
{"smiles": "C#C[C@]1(O)CC[C@H]2[C@@H]3CCc4cc(O)ccc4[C@H]3CC[C@@]21C", "inhibition of SARS-CoV-2 cytopathic effect": 3.6}
{"smiles": "CCn1cc(C(=O)O)c(=O)c2cnc(N3CCCC3)nc21", "note": "[piromidic-acid]", "inhibition of SARS-CoV-2 cytopathic effect": -0.21}
{"smiles": "C=CC(=O)Nc1cccc(Nc2nc(Nc3ccc(N4CCN(C(C)=O)CC4)cc3OC)ncc2C(F)(F)F)c1", "note": "[rociletinib]", "inhibition of SARS-CoV-2 cytopathic effect": -2.42}
{"smiles": "CCOc1nc2cccc(C(=O)OCc3oc(=O)oc3C)c2n1Cc1ccc(-c2ccccc2-c2noc(=O)[nH]2)cc1", "note": "[azilsartan-medoxomil]", "inhibition of SARS-CoV-2 cytopathic effect": 1.93}
{"smiles": "CC[C@@](C)(Nc1ccnc(-c2c[nH]c3ncccc23)n1)C(=O)NCC(F)(F)F", "note": "[decernotinib]", "inhibition of SARS-CoV-2 cytopathic effect": 1.86}
{"smiles": "CNC(=N)NC(=O)Nc1c(C)cccc1C", "note": "[lidamidine]", "inhibition of SARS-CoV-2 cytopathic effect": 3.62}
{"smiles": "CCCC[P+](CCCC)(CCCC)Cc1ccc(NC(=O)[C@H](Cc2ccc3ccccc3c2)N/C(=N/C2CCCCC2)NC2CCCCC2)cc1", "inhibition of SARS-CoV-2 cytopathic effect": -4.62}
{"smiles": "Cc1cc(CN)cc(C)c1NC(=O)c1ccc(-c2cc(Cl)ccc2Cl)o1", "inhibition of SARS-CoV-2 cytopathic effect": -1.5}
{"smiles": "N#C/C(=C1/SCC(c2ccccc2Cl)S1)n1ccnc1", "note": "(stereo not given) [lanoconazole]", "inhibition of SARS-CoV-2 cytopathic effect": 0.83}
{"smiles": "CCOCc1nc2c(N)nc3ccccc3c2n1CC(C)(C)O", "note": "[resiquimod]", "inhibition of SARS-CoV-2 cytopathic effect": 1.03}
{"smiles": "CCCCc1nc(Cl)c(C(=O)O)n1Cc1ccc(-c2ccccc2-c2nn[nH]n2)cc1", "note": "[carboxylosartan]", "inhibition of SARS-CoV-2 cytopathic effect": 0.51}
{"smiles": "CN1CCN(C(=O)c2cc3cc(Cl)ccc3[nH]2)CC1", "inhibition of SARS-CoV-2 cytopathic effect": -1.48}
{"smiles": "Nc1nccc(/C=C/c2ccccc2)n1", "inhibition of SARS-CoV-2 cytopathic effect": 0.59}
{"smiles": "C[C@]12CC[C@@H]3c4ccc(OS(=O)(=O)O)cc4CC[C@H]3[C@@H]1CCC2=O", "note": "[estropipate]", "inhibition of SARS-CoV-2 cytopathic effect": 1.96}
{"smiles": "CC(=O)[O-].CC(=O)[O-].N.NC1CCCCC1.[Cl-].[Cl-].[Pt+4]", "note": "[satraplatin]", "inhibition of SARS-CoV-2 cytopathic effect": 1.69}
{"smiles": "c1ccc(CCNc2nc(-c3ccccc3)cs2)cc1", "note": "[fanetizole]", "inhibition of SARS-CoV-2 cytopathic effect": -0.64}
{"smiles": "Nc1nc(N)c2nc(-c3cccc(O)c3)cnc2n1", "inhibition of SARS-CoV-2 cytopathic effect": -0.48}
{"smiles": "CN1CCCCC1Cn1cc(C(=O)c2cc([N+](=O)[O-])ccc2I)c2ccccc21", "note": "(stereo not given)", "inhibition of SARS-CoV-2 cytopathic effect": -2.69}
{"smiles": "CC(O)(P(=O)(O)O)P(=O)(O)O", "note": "[etidronic-acid]", "inhibition of SARS-CoV-2 cytopathic effect": 0.77}
{"smiles": "Cc1cc2cc3c(C)cc(=O)oc3c(C)c2o1", "note": "[trioxsalen]", "inhibition of SARS-CoV-2 cytopathic effect": 3.62}
{"smiles": "Cc1cc(Cn2nnc3c(-c4ccco4)nc(N)nc32)ccc1N", "note": "[vipadenant]", "inhibition of SARS-CoV-2 cytopathic effect": -0.18}
{"smiles": "CC(=O)SC[C@@H](C)C(=O)N1CCC[C@H]1C(=O)N[C@@H](Cc1ccccc1)C(=O)O", "note": "[alacepril]", "inhibition of SARS-CoV-2 cytopathic effect": -1.33}
{"smiles": "C[C@@H]1CC[C@@]2(OC1)O[C@H]1C[C@H]3[C@@H]4CC=C5C[C@@H](O)CC[C@]5(C)[C@H]4CC[C@]3(C)[C@H]1[C@@H]2C", "note": "[diosgenin]", "inhibition of SARS-CoV-2 cytopathic effect": -2.38}
{"smiles": "Cc1c(Cc2ccc3ccccc3n2)c2cc(F)ccc2n1CC(=O)O", "inhibition of SARS-CoV-2 cytopathic effect": -1.23}
{"smiles": "Nc1ccc2ncnc(NCCc3ccc(Oc4ccccc4)cc3)c2c1", "inhibition of SARS-CoV-2 cytopathic effect": 0.25}
{"smiles": "CC(C)C(=O)Nc1ncc(-c2cc(C(F)F)nn2-c2c(Cl)cccc2Cl)s1", "inhibition of SARS-CoV-2 cytopathic effect": -2.46}
{"smiles": "CC1=CC(=O)c2ccccc2C1=O", "note": "[menadione]", "inhibition of SARS-CoV-2 cytopathic effect": -0.16}
{"smiles": "O=[N+]([O-])c1c(Nc2cc(F)cc(Cl)c2)ccc2nonc12", "inhibition of SARS-CoV-2 cytopathic effect": -0.1}
{"smiles": "Cc1ccc2cc(-c3c(C)ccc(C(=O)c4c(-c5ccccc5)n(C)n(-c5ccccc5)c4=O)c3N)ccc2n1", "inhibition of SARS-CoV-2 cytopathic effect": 2.1}
{"smiles": "CCCCS(=O)(=O)N[C@@H](Cc1ccc(OCCCCC2CCNCC2)cc1)C(=O)O", "note": "[tirofiban]", "inhibition of SARS-CoV-2 cytopathic effect": 0.26}
{"smiles": "CCCCCNCC(N)=O", "note": "[milacemide]", "inhibition of SARS-CoV-2 cytopathic effect": 2.58}
